SMILES strings stand for the structures. Compounds without any hit were thinned out: in the full panel of roughly 83,000, 20% have a hit.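 Plates (96-well) were seeded with cells, treated with compound at one concentration, and incubated for 48 hours before percent growth was determined.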 Active and inactive are the calls of the source. Rule for the calls: active = growth percent below 10; inactive = the rest.

For 33 compounds, growth results are on record in PubChem BioAssay (NCI).

The assay concerns SF-295 CNS. The experiment in a line: NCI-60 one-dose screen, 48 h (100 = growth as untreated, 0 = no growth, -100 = all killed). The settings on record: 10 µM unless noted.
With `Fc1ccc(COc2ccc(Nc3ncnc4sc5c(c34)CCCC5)cc2)cc1`, the growth was 89.8% (inactive). Turning to `COc1cc(C2Cc3ncccc3-c3[nH]c(=O)c4cccnc4c32)cc(OC)c1OC` (stereo not drawn), the growth was 1.73% (active). Consider `O=C(c1ccc(Cl)cc1Cl)N1c2ccccc2Sc2ccccc21`, for which the growth was 53.1% (inactive).

Consider `O=C(N/N=C/c1ccc([N+](=O)[O-])cc1)c1ccc2nc(-c3ccc(Cl)cc3)[nH]c2c1`, for which the growth is 21.7% (inactive). With `O=C(NCc1ccccc1O)c1cccc2ccccc12`, the growth is 87.3% (inactive). Consider `CC1=C(C(=O)n2c3ccccc3c3ccccc32)C(c2cccc([N+](=O)[O-])c2)C(C(=O)n2c3ccccc3c3ccccc32)=C(C)N1`, for which the growth is 102% (inactive). `COc1ccc(/C=C/C(=O)c2ccc(NC(=O)CSc3nnc(-c4cc(-c5ccccc5)nc5ccccc45)n3-c3ccccc3)cc2)cc1`: the growth was 103% (inactive).

Consider `Cn1cc(-c2nc(-c3c[nH]c4ccncc34)cs2)c2cc(Br)ccc21`, for which the growth is -78% (active). As for `C#Cc1cccc(Oc2ccc(NC(=O)CCl)cc2)c1`, the growth is 85.5% [8.25 µM] (inactive). As for `CC1(C)CC[C@]2(C(=O)N3CCOCC3)CC[C@]3(C)C(=CC[C@@H]4[C@@]5(C)C/C(=C/c6ccncc6)C(=O)C(C)(C)[C@@H]5CC[C@]43C)[C@@H]2C1`, the growth is 25.4% (inactive). `CC(C)c1ccc(NC(=O)Nc2ccc(NC(=O)c3ccccc3N)cc2)cc1`: the growth was -27.3% (active). For `Cc1cc(C(=O)Nc2cc(Nc3ncccc3-c3ncnc4nc[nH]c34)ccc2F)cc(C(F)(F)F)c1` the value was 78.4% (inactive); for `COc1cc2c3c(n(CCCCNCCCn4c5c(c6cc(OC)c(OC)cc6c4=O)C(=O)c4cc6c(cc4-5)OCO6)c(=O)c2cc1OC)-c1cc2c(cc1C3=O)OCO2`, 99.9% (inactive); for `CNC(=O)c1c(NC(=O)c2ccc(C(C)(C)C)cc2)sc2c(CN(C)C)c(O)ccc12`, -80.6% (active). Consider `CCCCn1sc(=O)n(Cc2ccc(CNC(=O)OCc3ccc4c(Cl)cc(Cl)c(O)c4n3)cc2)c1=O`, for which the growth was 34.5% (inactive). As to `O=C1Nc2ccc(F)cc2/C1=N/c1nnc(Sc2ccccc2)s1`, the growth was 108% (inactive). Under `N#Cc1c(N2CCOCC2)nc(=S)[nH]c1-c1ccccc1` stands 54.5% (inactive). Take `O=C(CSc1nnc2sc(Nc3cccc(Cl)c3)nn12)c1ccc(F)cc1`: the growth is 97.2% (inactive).

For `C=C(CO)[C@@H]1CC[C@]2(COC3CCCCO3)CC[C@]3(C)[C@H](CC[C@@H]4[C@@]5(C)C=C(C=O)C(=O)C(C)(C)[C@@H]5CC[C@]43C)[C@@H]12` (stereo partly drawn), the growth was -89.5% (active). As for `COc1ccc(-c2cc(C(=O)N3N=C(c4ccc(N)cc4)CC3c3ccccc3)c3ccccc3n2)cc1` (stereo not drawn), the growth was 6.86% (active). For `COc1ccc(-c2cc(-c3cc(OC)c(OC)c(OC)c3)c(C#N)c(=O)n2CCCCCC(=O)NO)cc1` the value was 91.2% (inactive); for `Cn1ccnc1C(=O)/C=C/c1ccc(C(=O)Nc2ccc(F)cc2)cc1`, 6.55% (active); for `C=C1C(=O)O[C@H]2[C@H]1CC/C(COC(=O)NCCCCCCCCNC(=O)OC/C1=C/CC[C@@]3(C)O[C@H]3[C@H]3OC(=O)C(=C)[C@@H]3CC1)=C\CC[C@@]1(C)O[C@@H]21`, -21.7% (active). Turning to `C/C(C=O)=C\c1ccc2c(c1)OCO2`, the growth is 104% (inactive). As for `COc1cccc(/C=C/C(=O)c2cc3c(N)c(C(=O)Nc4cccc(Cl)c4C)sc3nc2C)c1`, the growth was 5.12% (active). Consider `COC(=O)/C=C1/SC(=Nc2cccc(Cl)c2)N(CCc2c[nH]c3ccc(O)cc23)C1=O`, for which the growth is 64.2% (inactive). Take `CCC/C(=N\NC(N)=O)C(OC)OC`: the growth was 112% (inactive).

Turning to `COc1ccc2cc(Cn3cc[n+](Cc4ccc5ccccc5c4)c3)ccc2c1`, the growth was 67% (inactive). Take `Cn1c(=O)c2c(c3ccccc31)OC(N)=C(C#N)C21C(=O)c2ccccc2C1=O`: the growth was 102% (inactive). Under `CN1CCN(c2ccc3c(c2)nc(NNC(=O)c2cnccn2)c2cccn23)CC1` stands 10.4% (inactive). In the case of `Cc1cc(C)c(-c2c(O)c(Br)c(-c3c(C)cc(C)c(Br)c3C)c(O)c2Br)c(C)c1Br`, the growth is -10.2% (active). With `CCN(CC)S(=O)(=O)c1ccc(S(=O)(=O)N2CCC[C@@H](C(=O)N3CCN(C(=O)OC(C)(C)C)CC3)C2)cc1`, the growth was 55.8% (inactive). As for `O=C1/C=C/[C@@H](O)[C@@H]2C[C@@H](O)C[C@H]2/C=C/CCC[C@H](CCOCc2ccccc2)O1`, the growth is -18.3% (active).
